LMNA splice mod – modulators of lamin A splicing. Potency, µM (doses to about 46.1 µM), for inactives: at the highest dose ratio change, negative = inhibition, most hits filed as inhibitors. AID 1487. HeLa LMNA splicing GFP/RFP minigene ratio, 48 h. actives 0.01% (n = 200,000); active = well fitted inhibition curve with a large enough effect in the signal ratio, with a control signal flat, not every such curve was filed as active; inconclusive = small, poorly fitted or top-dose-only effect, or effect the other way, or a change in a side signal; the % refers to the signal ratio; also: potency is read from the fitted curve at half-maximal effect
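Read-out is the ratio of GFP to DsRed2 object intensity, acquired by 488 nm laser-scanning cytometry on HeLa lamin A-EGFP minigene reporter cells. Compound incubation 48 hrs at 37 °C in Opti-MEM with 2% FBS; DMSO 0.5% final.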
HPGD block – HPGD (human) dehydrogenase inhibition; Potency, µM, without a hit: top-dose activity change, negative = inhibition, most hits filed as inhibitors; purified HPGD, NADH fluorescence kinetic, PGE2 substrate; actives 4.3% (n = 150,000); AID 894; also: potency is read from the fitted curve at half-maximal effect
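20 nM HPGD preincubated 15 min at room temperature with compound in 50 mM Tris-HCl pH 8, 0.01% Tween 20. Started with 1 mM NAD+ and 30 uM prostaglandin E2; NADH fluorescence (360/450 nm) read 5 times over 30-s intervals, last minus first.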
PNC assembly inh – blocks assembly of the perinucleolar compartment; PC3M PTB-GFP, PNC prevalence imaging, 16 h; hits give low values; activity change (PNC), negative = inhibition, % at 10 µM; actives 3.1% (n = 140,000); AID 2417;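 active = readout at or below -70, meaning at least 70% loss of cells showing the perinucleolar compartment, a nuclear body marking cancer cells; inconclusive = readout between -30 and a set limit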;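 also: plate controls were DMSO wells for no effect and camptothecin positive control wells for full effect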
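Compounds are pinned in duplicate onto adhered PC3M cells stably expressing GFP-tagged PTB and incubated 16 h at 37 C. Cells are then fixed, nuclei stained with Hoechst, and PNC-positive cells counted.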
ALDH1A1 block – inhibitors of human aldehyde dehydrogenase 1A1; Purified ALDH1A1, NADH fluorescence, propionaldehyde substrate; Potency, µM (top dose mostly 75.3 µM), without a hit: at the top dose activity, negative = inhibition, actives largely listed as inhibitors; actives 7.3% (n = 220,000); P00352; AID 1030;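 also: potency is read from the fitted curve at half-maximal effect; plate controls were no enzyme wells and a reference inhibitor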
ALOX12 inhib – blocks human 12-lipoxygenase activity. Potency, µM (series often up to 57.1 µM), inactives show at the top dose activity change, negative = inhibition, actives largely listed as inhibitors. AID 1452. P18054. purified 12-hLO, xylenol orange hydroperoxide absorbance. actives 0.12% (n = 150,000); active = well fitted inhibition curve with a large enough effect; inconclusive = small, poorly fitted or top-dose-only effect; also: potency is read from the fitted curve at half-maximal effect; nearly all actives have a fitted effect of over 55% in size
Target sequence (P18054 whole entry, looked up): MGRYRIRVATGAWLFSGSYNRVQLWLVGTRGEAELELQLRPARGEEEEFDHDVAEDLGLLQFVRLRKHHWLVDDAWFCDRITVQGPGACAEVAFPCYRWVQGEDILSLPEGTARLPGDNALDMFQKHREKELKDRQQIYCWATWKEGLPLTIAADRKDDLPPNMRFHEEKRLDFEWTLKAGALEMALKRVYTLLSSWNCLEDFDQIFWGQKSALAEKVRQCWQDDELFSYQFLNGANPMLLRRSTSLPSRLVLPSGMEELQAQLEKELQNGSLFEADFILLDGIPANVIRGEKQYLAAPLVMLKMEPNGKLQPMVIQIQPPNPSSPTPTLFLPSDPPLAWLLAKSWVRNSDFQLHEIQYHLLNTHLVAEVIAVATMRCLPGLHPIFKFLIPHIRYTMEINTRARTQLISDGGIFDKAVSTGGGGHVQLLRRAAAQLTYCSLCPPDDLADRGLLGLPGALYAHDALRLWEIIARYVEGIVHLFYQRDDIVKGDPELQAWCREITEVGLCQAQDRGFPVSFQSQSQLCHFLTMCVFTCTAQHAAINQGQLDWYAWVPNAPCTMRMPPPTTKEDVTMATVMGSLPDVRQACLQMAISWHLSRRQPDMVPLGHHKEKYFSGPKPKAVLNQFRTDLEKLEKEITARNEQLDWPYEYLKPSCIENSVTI
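150 nM 12hLO, 25 mM Hepes pH 7.0 + 0.01% Triton X-100; cpd preinc 15 min RT; 40 uM arachidonic acid, 30 min RT; Fe-XO 30 min; A573/A405 ratio as read-out.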
An asterisk follows results filed as active; [ ] = dose if it differs, or a comment. Shown are actives, neighbours in structure and some others; about 10% of the full set was active somewhere. Unless noted, calls follow the shape of the dose curve; as a rule, active = well fitted inhibition curve with a large enough effect (not every such curve was filed as active); inconclusive = small, poorly fitted or top-dose-only effect, or another doubt; inactive = no such curve, though single readings can be large or run the other way. Unless noted, % is scaled to controls: 0 for no effect and ±100 for the full control effect.

What do the screens show for `O=c1[nH]ccc2c(S(=O)(=O)N3CCCNCC3)cccc12`?
HPGD block: inconclusive; ALDH1A1 block: inconclusive; ALOX12 inhib: 1%[0.00818 µM]

How did CC(Oc1ccccc1F)C(=O)N1CCC(c2nc3ccccc3o2)CC1 (configuration not stated) do in these assays?
LMNA splice mod: -5%[46 µM]

What do the screens show for `Cc1cc(-c2n[nH]c(=S)o2)c(C)n1-c1ccccc1`?
LMNA splice mod: 2%; HPGD block: -25%; PNC assembly inh: inconclusive; ALDH1A1 block: 3.5µM*; ALOX12 inhib: -4%

What do the screens show for `COc1ccc(NS(=O)(=O)c2ccc3oc4ccccc4c3c2)cn1`?
LMNA splice mod: inconclusive; HPGD block: 22µM*; PNC assembly inh: -14; ALDH1A1 block: 8.9µM*; ALOX12 inhib: -14%

How did O=C(NCc1ccccn1)Nc1cccc(NC(=O)NCc2ccccn2)c1 do in these assays?
LMNA splice mod: 5%; HPGD block: 1%; PNC assembly inh: 9; ALDH1A1 block: 2%; ALOX12 inhib: -5%

Results for OCCNC(=S)Nc1ccc(Cl)c(Cl)c1 ?
LMNA splice mod: inconclusive; HPGD block: -7%; PNC assembly inh: 8; ALDH1A1 block: 13%; ALOX12 inhib: 3%

What do the screens show for `Cc1cccc(C(=O)Oc2csc(=S)n2C(=O)c2cccc(C)c2)c1`?
LMNA splice mod: 2%; HPGD block: 14µM*; PNC assembly inh: -2; ALDH1A1 block: 8.9µM*; ALOX12 inhib: 5%

How did COc1ccc2ccccc2c1C1CC(=O)N2CN(Cc3ccco3)CSC2=C1C#N (configuration not stated) do in these assays?
LMNA splice mod: inconclusive; HPGD block: 7.9µM*; PNC assembly inh: 3; ALDH1A1 block: 22µM*; ALOX12 inhib: -13%

How did COc1ccc(OCC(=O)Nc2ccc(C)c(S(=O)(=O)N(C)C)c2)cc1 do in these assays?
LMNA splice mod: -23%[46 µM]; ALDH1A1 block: 28µM*

Results for Cc1cc(C2=NNC(=NC3CC3)SC2)c(C)n1-c1ccccc1F ?
LMNA splice mod: inconclusive; HPGD block: inconclusive; PNC assembly inh: -27; ALDH1A1 block: 8.9µM*; ALOX12 inhib: -5%

Results for O=C(c1cnccn1)N1CCC2(CC1)CCN(C(c1ccccc1)c1ccccc1)CC2 ?
HPGD block: -3%; ALDH1A1 block: -1%; ALOX12 inhib: -6%

Results for Cc1ccc(NC(=O)COC(=O)/C=C/c2ccc(Br)o2)cc1S(=O)(=O)N(C)C ?
LMNA splice mod: 8%[46 µM]; ALDH1A1 block: 20µM*

Results for C=C(C)CNC(=S)Nc1cccc(S(=O)(=O)NC2=NCCC2)c1 ?
LMNA splice mod: -1%[46 µM]; ALDH1A1 block: inconclusive

What do the screens show for `CCOC(=O)COc1cccc2c(=O)n(CC(=O)N3CCc4ccccc43)ccc12`?
LMNA splice mod: 5%; HPGD block: -12%; PNC assembly inh: -111*; ALDH1A1 block: -5%; ALOX12 inhib: 0%

Results for CC(C)COC[C@H](CN(Cc1ccccc1)c1ccccc1)N1CCCC1 ?
LMNA splice mod: inconclusive; HPGD block: -4%; ALDH1A1 block: 6%[20.9 µM]; ALOX12 inhib: 0%[25.6 µM]

Results for O=c1c2ccccc2sc2nc(C3CCCCC3)n(Cc3ccco3)c(=O)c12 ?
LMNA splice mod: inconclusive; HPGD block: 16µM*; PNC assembly inh: 7; ALDH1A1 block: 1.4µM*; ALOX12 inhib: inconclusive

How did Cc1ccc(NC2=C(NC(=O)c3ccccc3)C(=O)c3ccccc3C2=O)cc1Cl do in these assays?
LMNA splice mod: inconclusive; HPGD block: 20µM*; PNC assembly inh: -22; ALDH1A1 block: 20µM*; ALOX12 inhib: -2%

What do the screens show for `O=C(Nc1nc2c(F)cc(F)cc2s1)c1ccccn1`?
LMNA splice mod: inconclusive; ALDH1A1 block: 10µM*

What do the screens show for `O=C(CC(Cc1ccccc1)c1ccco1)NC1CCCCC1` (configuration not stated)?
LMNA splice mod: -11%; HPGD block: 14µM*; PNC assembly inh: -13; ALDH1A1 block: -7%; ALOX12 inhib: 1%

Results for Cc1ccccc1NC(=O)CCSc1nnnn1-c1ccccc1 ?
LMNA splice mod: -16%; HPGD block: -10%; PNC assembly inh: 43; ALDH1A1 block: 8.9µM*; ALOX12 inhib: 1%

What do the screens show for `CC1(C)CC(=O)c2c(oc3ccc(NS(=O)(=O)c4ccc(C(=O)O)cc4)cc23)C1`?
LMNA splice mod: inconclusive; ALDH1A1 block: 9%

Results for O=C(Nc1cccc(C(=O)N2CCCC2)c1)c1ccccc1Cl ?
LMNA splice mod: -2%; HPGD block: -16%; PNC assembly inh: -21; ALDH1A1 block: 4µM*; ALOX12 inhib: 4%

How did CC(=O)N(CN1C(=O)c2ccccc2C1=O)c1ccccc1 do in these assays?
LMNA splice mod: 4%; HPGD block: -11%; PNC assembly inh: -3; ALDH1A1 block: inconclusive; ALOX12 inhib: -7%

How did CC1(C)CC(=O)C(C=NCCN2CCN(C(=O)CC3CCCC3)CC2)=C(O)C1 do in these assays?
LMNA splice mod: 5%; HPGD block: -6%; PNC assembly inh: -4; ALDH1A1 block: inconclusive; ALOX12 inhib: -1%

What do the screens show for `COc1cc(OC)cc(-c2nc3ccccc3c(=O)n2OC(=O)c2ccc(Br)cc2)c1`?
LMNA splice mod: inconclusive; HPGD block: -16%; PNC assembly inh: -116*; ALDH1A1 block: -4%; ALOX12 inhib: -15%

What do the screens show for `COc1cc(-c2nn3c(-c4ccco4)nnc3s2)cc(OC)c1OC`?
LMNA splice mod: -13%; HPGD block: -15%; PNC assembly inh: -29; ALDH1A1 block: 11%; ALOX12 inhib: -3%

Results for Cc1ccc(C)n1-n1cnc2sc(-c3ccccc3)cc2c1=O ?
LMNA splice mod: inconclusive; HPGD block: 28µM*; PNC assembly inh: 4; ALDH1A1 block: inconclusive; ALOX12 inhib: 5%

How did Cc1nc(NC(=O)c2oc3ccccc3c2C)sc1C(=O)N(C)C do in these assays?
LMNA splice mod: 7%; HPGD block: 32µM*; PNC assembly inh: 10; ALDH1A1 block: -10%; ALOX12 inhib: 1%

What do the screens show for `Cc1cccc(NC(=O)CSc2nc3ccc(N4C(=O)c5ccccc5C4=O)cc3s2)c1C`?
LMNA splice mod: 5%; HPGD block: -15%; PNC assembly inh: 2; ALDH1A1 block: inconclusive; ALOX12 inhib: -1%

How did Cc1ccc(Nc2ccc(C(N)=O)cc2[N+](=O)[O-])cc1C do in these assays?
LMNA splice mod: inconclusive; HPGD block: -21%; PNC assembly inh: 67; ALDH1A1 block: inconclusive; ALOX12 inhib: 2%

What do the screens show for `N[C@@H](Cc1ccnnc1)C(=O)O`?
HPGD block: -10%; ALDH1A1 block: -1%[13.5 µM]; ALOX12 inhib: -4%[11.4 µM]

Results for CC1=C(C)C(c2ccccc2)NC(=S)N1 (configuration not stated) ?
LMNA splice mod: -12%; HPGD block: -14%; PNC assembly inh: 37; ALDH1A1 block: 13µM*; ALOX12 inhib: -5%

What do the screens show for `Cc1nn(-c2ccccc2)c(Cl)c1CN(C(=O)CCl)c1cccc2ccccc12`?
LMNA splice mod: inconclusive; HPGD block: 0%; PNC assembly inh: -17; ALDH1A1 block: 28µM*; ALOX12 inhib: -5%
